Assay results reported in PubChem BioAssay (NCATS).
Inconclusive results are not listed. A number with no mark means an inactive call. Calls of active or inactive are those of the source. The call rests on the fitted dose curve; in most records, active means well fitted cell-killing curve with a large enough effect; inconclusive means small, poorly fitted or top-dose-only effect, or effect the other way; inactive means no such curve, though single readings can be large or run the other way.

experiment: Quantitative High-Throughput drug screen in 47 multiple myeloma cell lines against the NCATS MIPE library collection: KMS11_JCRBsus cell viability assay (AID 1919873); details: KMS11 myeloma viability, CellTiter-Glo ATP luminescence, 48 h; series mostly up to 45.8 µM; viability (% of control): at the top concentration; further: nearly all actives have a fitted effect of over 50% in size
How it was run: (§1)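 500 cells/well per myeloma line exposed to pinned MIPE 4.0 compounds for 48 h at 37 °C, 5% CO2. Viability read as ATP by CellTiter-Glo luminescence, normalised to DMSO-only (100%) and media-only (0%) wells.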
Potency means the concentration at half of the fitted maximal effect.

SMILES	viability (% of control)	Potency
COc1ccc(C2(C#N)CCC(C(=O)O)CC2)cc1OC1CCCC1 (configuration not stated)	93.1%	–
CN(C)c1ccc2nc3ccc(=[N+](C)C)cc-3sc2c1	–	2.64 µM (active)
N[C@@H](Cc1cc(I)c(Oc2cc(I)c(O)c(I)c2)c(I)c1)C(=O)O	105%	–
Nc1ccn([C@@H]2O[C@H](CO)[C@@H](O)C2O)c(=O)n1 (some centres not stated)	–	14.8 µM (active)
CCCCC(CC)COC(=O)C(C#N)=C(c1ccccc1)c1ccccc1 (configuration not stated)	109%	–
O=C(O)c1cc(=O)c2c(OCC(O)COc3cccc4oc(C(=O)O)cc(=O)c34)cccc2o1	72.4%	–
CCN(CC)C(=S)SSC(=S)N(CC)CC	–	0.003 µM (active)
Cc1nc2n(c(=O)c1CCN1CCC(c3noc4cc(F)ccc34)CC1)CCCC2	110%	–
CC1=C(C(=O)O)N2C(=O)[C@@H](NC(=O)[C@H](N)C3=CCC=CC3)[C@H]2SC1	121%	–
c1ccc2[nH]c(-c3cscn3)nc2c1	102%	–
NNc1nncc2ccccc12	107%	–
c1cnc2cc3c(cc2n1)C1CNCC3C1	130%	–
COc1cc(Nc2c(C#N)cnc3cc(OCCCN4CCN(C)CC4)c(OC)cc23)c(Cl)cc1Cl	–	18.7 µM (active)
O=C(O)c1cccc(-c2noc(-c3ccccc3F)n2)c1	78.9%	–
NC(=O)Cc1cccc(C(=O)c2ccccc2)c1N	85.1%	–
Cc1cc(=O)oc2cc(O)ccc12	108%	–

SMILES	viability (% of control)	Potency
CC1Cc2ccccc2N1NC(=O)c1ccc(Cl)c(S(N)(=O)=O)c1 (configuration not stated)	107%	–
NC(=NCc1ccccc1)NC(=O)c1nc(Cl)c(N)nc1N	97.6%	–
C[C@H](Cn1cnc2c(N)ncnc21)OCP(=O)(O)O	122%	–
CCC1=C(C)CN(C(=O)NCCc2ccc(S(=O)(=O)NC(=O)NC3CCC(C)CC3)cc2)C1=O (configuration not stated)	104%	–
CS(=O)(=O)OCCCCOS(C)(=O)=O	105%	–
CCOC(=O)C1=C(O)C(=O)N(Cc2ccccc2)C1	113%	–
O=C(NCC1CCCCN1)c1cc(OCC(F)(F)F)ccc1OCC(F)(F)F (configuration not stated)	–	23.5 µM (active)
CCN(CC)CCOc1ccc(Nc2ncc3cc(-c4c(Cl)cccc4Cl)c(=O)n(C)c3n2)cc1	–	0.0418 µM (active)
COc1c(O)cc2c(c1O)[C@@H]1O[C@H](CO)[C@@H](O)[C@H](O)[C@H]1OC2=O	89.4%	–
O=P(O)(O)C(O)(Cn1ccnc1)P(=O)(O)O	106% [at 23.2 µM]	–
CNC[C@H](O)c1ccc(O)c(O)c1	–	19.1 µM (active)
Nc1nc(Cl)nc2c1ncn2[C@H]1C[C@H](O)[C@@H](CO)O1	–	5.26 µM (active)
CCN(CCO)CCCC(C)Nc1ccnc2cc(Cl)ccc12 (configuration not stated)	113%	–
Nc1nc(N)c(N=O)c(OCC2CCCCC2)n1	–	6.62 µM (active)
CC(S)C(=O)NCC(=O)O (configuration not stated)	87%	–

experiment: Quantitative High-Throughput drug screen in 47 multiple myeloma cell lines against the NCATS MIPE library collection: KMS28BM_JCRB cell viability assay (AID 1919874); details: CellTiter-Glo ATP, 48 h; series mostly up to 45.8 µM; viability, % of control: at the top concentration; further: nearly all actives have a fitted effect of over 35% in size
How it was run: as §1

SMILES	viability, % of control	Potency
COc1ccc(C2(C#N)CCC(C(=O)O)CC2)cc1OC1CCCC1 (configuration not stated)	90.7%	–
CN(C)c1ccc2nc3ccc(=[N+](C)C)cc-3sc2c1	–	2.96 µM (active)
N[C@@H](Cc1cc(I)c(Oc2cc(I)c(O)c(I)c2)c(I)c1)C(=O)O	141%	–
Nc1ccn([C@@H]2O[C@H](CO)[C@@H](O)C2O)c(=O)n1 (some centres not stated)	92.3%	–
CCCCC(CC)COC(=O)C(C#N)=C(c1ccccc1)c1ccccc1 (configuration not stated)	103%	–
O=C(O)c1cc(=O)c2c(OCC(O)COc3cccc4oc(C(=O)O)cc(=O)c34)cccc2o1	111%	–
CCN(CC)C(=S)SSC(=S)N(CC)CC	–	0.0019 µM (active)
Cc1nc2n(c(=O)c1CCN1CCC(c3noc4cc(F)ccc34)CC1)CCCC2	89.6%	–
CC1=C(C(=O)O)N2C(=O)[C@@H](NC(=O)[C@H](N)C3=CCC=CC3)[C@H]2SC1	122%	–
c1ccc2[nH]c(-c3cscn3)nc2c1	98.6%	–
NNc1nncc2ccccc12	109%	–
c1cnc2cc3c(cc2n1)C1CNCC3C1	128%	–
COc1cc(Nc2c(C#N)cnc3cc(OCCCN4CCN(C)CC4)c(OC)cc23)c(Cl)cc1Cl	–	18.7 µM (active)
O=C(O)c1cccc(-c2noc(-c3ccccc3F)n2)c1	92.3%	–
NC(=O)Cc1cccc(C(=O)c2ccccc2)c1N	111%	–
Cc1cc(=O)oc2cc(O)ccc12	119%	–

SMILES	viability, % of control	Potency
CC1Cc2ccccc2N1NC(=O)c1ccc(Cl)c(S(N)(=O)=O)c1 (configuration not stated)	–	1.05 µM (active)
NC(=NCc1ccccc1)NC(=O)c1nc(Cl)c(N)nc1N	124%	–
C[C@H](Cn1cnc2c(N)ncnc21)OCP(=O)(O)O	102%	–
CCC1=C(C)CN(C(=O)NCCc2ccc(S(=O)(=O)NC(=O)NC3CCC(C)CC3)cc2)C1=O (configuration not stated)	108%	–
CS(=O)(=O)OCCCCOS(C)(=O)=O	111%	–
CCOC(=O)C1=C(O)C(=O)N(Cc2ccccc2)C1	122%	–
O=C(NCC1CCCCN1)c1cc(OCC(F)(F)F)ccc1OCC(F)(F)F (configuration not stated)	–	18.7 µM (active)
CCN(CC)CCOc1ccc(Nc2ncc3cc(-c4c(Cl)cccc4Cl)c(=O)n(C)c3n2)cc1	–	0.526 µM (active)
COc1c(O)cc2c(c1O)[C@@H]1O[C@H](CO)[C@@H](O)[C@H](O)[C@H]1OC2=O	114%	–
O=P(O)(O)C(O)(Cn1ccnc1)P(=O)(O)O	121% [at 23.2 µM]	–
CNC[C@H](O)c1ccc(O)c(O)c1	–	21.5 µM (active)
Nc1nc(Cl)nc2c1ncn2[C@H]1C[C@H](O)[C@@H](CO)O1	–	4.18 µM (active)
CCN(CCO)CCCC(C)Nc1ccnc2cc(Cl)ccc12 (configuration not stated)	101%	–
Nc1nc(N)c(N=O)c(OCC2CCCCC2)n1	–	16.6 µM (active)
CC(S)C(=O)NCC(=O)O (configuration not stated)	121%	–
